Test results published in PubChem BioAssay.
The source made the active and inactive calls. Unless noted, the rule behind the calls is not given here.

Tests used:
[1] = A549 cell viability effects, profiling panel, calcein-AM fluorescence, 48 h, basal (AID 1162); settings: higher = more signal; note: test concentration not given here
[2] = adipocyte viability effects, profiling panel, cell-based, 3T3-L1 adipocytes, calcein-AM fluorescence, 48 h, basal (AID 1163); settings: 3T3-L1 adipocytes viability, higher = more signal; note: test concentration not given here
[3] = HepG2 cell viability effects, profiling panel, calcein-AM fluorescence, 48 h, basal (AID 1164); settings: higher = more signal; note: test concentration not given here
[4] = MM1S cell viability effects, profiling panel, calcein-AM fluorescence, 48 h, basal (AID 1165); settings: higher = more signal;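 note: viability of MM1S multiple myeloma cells under basal unstimulated conditions; test concentration not given here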
[5] = basal RPMI8226 viability, no added stimulus, profiling panel, cell-based, calcein-AM fluorescence, 48 h, PK04 Diversity Set (AID 1166); settings: RPMI8226 myeloma viability, higher = more signal;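 note: cells grown under basal conditions without added stimulus; test concentration not given here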
[6] = basal HepG2 mitochondrial membrane potential changes, profiling panel, cell-based, JC-1 fluorescence, 24 h, 100 nL compound (AID 1167); settings: higher = more signal; note: test concentration not given here
[7] = basal 3T3-L1 adipocyte mitochondrial potential changes, profiling panel, cell-based, JC-1 fluorescence, 3T3-L1 adipocytes, 24 h, 100 nL compound (AID 1168); settings: JC-1 mitochondrial fluorescence, higher = more signal, called active from +8 up or from −8 down; note: test concentration not given here
[8] = basal RPMI8226 mitochondrial membrane potential changes, profiling panel, cell-based, JC-1 fluorescence, 24 h, 100 nL compound (AID 1169); settings: RPMI8226 myeloma, JC-1 mitochondrial potential fluorescence, higher = more signal; note: test concentration not given here
[9] = basal MM1S mitochondrial membrane potential changes, profiling panel, cell-based, JC-1 fluorescence, 24 h, 100 nL compound (AID 1170); settings: higher = more signal; note: test concentration not given here
[10] = A549 lung cancer cell viability effects, profiling panel, resazurin fluorescence, 24 h, PK04 Diversity Set (AID 1171); settings: higher = more signal, called active from +8 up or from −8 down; note: test concentration not given here
[11] = HepG2 liver cancer cell viability effects, profiling panel, resazurin fluorescence, 24 h, PK04 Diversity Set (AID 1172); settings: higher = more signal; note: test concentration not given here
[12] = basal S. cerevisiae growth modulation, no modifier, primary screen, OD600, strain BY4716, 24 h, basal condition (AID 1173); settings: OD600, 24 h, higher = more signal, called active from +8 up or from −8 down
[13] = MM1S myeloma cell viability, profiling panel, resazurin fluorescence, basal, 24 h, PK04 Diversity Set (AID 1174); settings: higher = more signal, called active from +8 up or from −8 down;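 note: MM1S multiple myeloma cell line; test concentration not given here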
[14] = target: Dihydroorotate dehydrogenase (quinone), mitochondrial (Plasmodium falciparum (isolate 3D7)) (UniProt Q08210); experiment: PfDHODH enzyme inhibitors, primary screen, biochemical, C-terminal His tag, absorbance 600 nm (AID 1175); settings: DCIP absorbance 600 nm, higher = more signal, called active from +8 up or from −8 down;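 note: recombinant parasite enzyme with a five histidine tag at its C terminus; test concentration not given here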
[15] = P. aeruginosa biofilm formation inhibitors, primary screen, strain PAO1, LB-PBS medium, absorbance 600 nm (AID 1176); note: test concentration not given here; settings: P. aeruginosa PAO1 growth/biofilm, A600, 12 h; higher = more signal
[16] = S. cerevisiae RM11-1a growth modifiers, primary screen, strain RM11-1a, OD600, basal, 24 h (AID 1177); settings: OD600, 24 h, higher = more signal, called active from +8 up or from −8 down;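 note: cultures grown under basal conditions with no added stressor; test concentration not given here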
[17] = E. coli acrAB mutant growth effects, primary screen, E. coli filamentation inducers, strain DRC39, OD650, 24 h (AID 1178); settings: higher = more signal, called active from +8 up or from −8 down;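 note: growth measured as culture turbidity by optical density at 650 nm; test concentration not given here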
[18] = E. coli acrAB mutant growth effects, primary screen, E. coli filamentation inducers, strain DRC39, OD650, 48 h (AID 1179);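 note: screen aims at cell division blockers that make cells filament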; settings: E. coli DRC39 delta-acrAB growth, higher = more signal, called active from +8 up or from −8 down
[19] = RPMI8226 myeloma cell viability, profiling panel, resazurin fluorescence, basal, 24 h, PK04 Diversity Set (AID 1180); settings: higher = more signal;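 note: RPMI8826 multiple myeloma cell line at 5000 cells per well; test concentration not given here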
[20] = target: E3 ubiquitin-protein ligase XIAP (Homo sapiens) (UniProt P98170); experiment: XIAP binders, primary screen, biophysical, small-molecule microarray, fluorescence 635 nm (AID 1181); settings: small-molecule microarray binding, higher = more signal;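 note: score merges 667 nm emission and signal to noise over triplicate slides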
Chain of E3 ubiquitin-protein ligase XIAP (Homo sapiens) (P98170 whole entry, looked up): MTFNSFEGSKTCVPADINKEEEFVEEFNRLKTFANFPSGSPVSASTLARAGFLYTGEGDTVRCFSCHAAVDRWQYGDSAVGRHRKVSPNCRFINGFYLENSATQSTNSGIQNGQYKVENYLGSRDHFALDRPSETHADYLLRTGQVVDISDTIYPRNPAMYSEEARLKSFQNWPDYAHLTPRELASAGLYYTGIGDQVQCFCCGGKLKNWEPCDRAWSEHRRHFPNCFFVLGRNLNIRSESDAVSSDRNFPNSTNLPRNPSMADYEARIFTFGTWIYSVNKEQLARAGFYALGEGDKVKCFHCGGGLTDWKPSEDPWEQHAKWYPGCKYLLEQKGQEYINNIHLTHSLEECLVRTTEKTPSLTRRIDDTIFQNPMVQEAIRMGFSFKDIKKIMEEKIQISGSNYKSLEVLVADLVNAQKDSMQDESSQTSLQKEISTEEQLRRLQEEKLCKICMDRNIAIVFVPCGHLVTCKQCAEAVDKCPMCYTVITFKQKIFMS

Chain of Dihydroorotate dehydrogenase (quinone), mitochondrial (Plasmodium falciparum (isolate 3D7)) (Q08210 whole entry, looked up): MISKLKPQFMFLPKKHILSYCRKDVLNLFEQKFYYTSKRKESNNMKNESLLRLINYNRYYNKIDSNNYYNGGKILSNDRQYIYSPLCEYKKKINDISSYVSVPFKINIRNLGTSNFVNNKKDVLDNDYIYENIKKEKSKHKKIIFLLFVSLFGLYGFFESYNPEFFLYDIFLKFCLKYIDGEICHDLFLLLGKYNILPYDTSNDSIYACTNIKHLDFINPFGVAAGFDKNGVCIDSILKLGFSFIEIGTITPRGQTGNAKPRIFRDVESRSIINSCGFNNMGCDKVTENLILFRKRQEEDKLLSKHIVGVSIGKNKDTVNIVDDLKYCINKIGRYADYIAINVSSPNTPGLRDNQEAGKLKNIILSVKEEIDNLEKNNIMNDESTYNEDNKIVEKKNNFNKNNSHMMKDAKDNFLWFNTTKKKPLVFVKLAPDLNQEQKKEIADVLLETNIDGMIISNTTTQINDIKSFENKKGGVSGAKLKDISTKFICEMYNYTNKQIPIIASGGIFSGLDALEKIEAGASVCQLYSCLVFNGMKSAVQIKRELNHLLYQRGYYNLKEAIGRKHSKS

SMILES	z-score [1]	z-score [2]	z-score [3]	z-score [4]	z-score [5]	z-score [6]	z-score [7]	z-score [8]	z-score [9]	z-score [10]	z-score [11]	z-score [12]	z-score [13]	composite z-score [14]	z-score [15]	z-score [16]	z-score [17]	z-score [18]	z-score [19]	composite z-score [20]
CCOC(=O)C[C@H]1[C@H](OC(=O)c2ccccc2-c2ccccc2)[C@@H](NC(=O)c2ccccc2)c2cc(OCCCO)ccc2N1C(=O)Cc1ccc(OC)cc1	1.29	0.182	0.144	-0.128	0.206	1.02	-0.387 (inactive)	-1.04	0.277	0.995 (inactive)	0.834	0.606 (inactive)	-0.397 (inactive)	-0.369 (inactive)	0.142 (inactive)	0.143 (inactive)	0.228 (inactive)	0.15 (inactive)	-0.37	0.0871
CCCNC(=O)[C@@H]1c2ccccc2C(=O)N(CC23CC4CC(CC(C4)C2)C3)[C@H]1c1ccc(CO)cc1	-0.242	0.487	0.275	-0.671	-2.49	1.81	-0.0153 (inactive)	-0.236	0.141	0.704 (inactive)	-0.411	-0.774 (inactive)	0.411 (inactive)	0.627 (inactive)	0.718 (inactive)	0.987 (inactive)	-0.0494 (inactive)	-0.501 (inactive)	0.748	1.94
C=CCOC(=O)[C@@H]1[C@H]2C(=O)O[C@H](c3ccccc3)[C@H](c3ccccc3)N2[C@H](c2ccc(OCCOC(=O)[C@@H]3C[C@@H]4C(=O)N5CCC[C@H]5C(=O)N4[C@@H]3c3cccc(OCCO)c3)cc2)[C@@]12C(=O)Nc1ccc(I)cc12	-0.283	0.584	-1.27	-0.16	0.583	-0.853	0.272 (inactive)	-0.661	-0.984	0.592 (inactive)	0.586	1.53 (inactive)	0.356 (inactive)	-0.652 (inactive)	1.69 (inactive)	2.07 (inactive)	0.132 (inactive)	-0.63 (inactive)	0.281	-0.224
COC(=O)C(CC#Cc1ccc2c(c1)[C@]1(C(=O)N2)[C@H](c2ccc(O)cc2)N2[C@H](c3ccccc3)[C@H](c3ccccc3)OC(=O)[C@H]2[C@@H]1C(=O)O)C(=O)OC	0.391	-0.987	0.0171	0.226	-0.892	-0.141	-0.687 (inactive)	0.491	0.412	-0.279 (inactive)	0.464	0.338 (inactive)	-0.134 (inactive)	-1.59 (inactive)	0.875 (inactive)	-0.316 (inactive)	-0.0388 (inactive)	-0.286 (inactive)	-0.0316	-0.374
Cc1cc(C)c(C(O)C2C=CC3C(=O)N(c4ccccc4)C(=O)C3N2Nc2ccc([N+](=O)[O-])cc2)c(C)c1 (stereo not given)	-0.308	1.09	-0.0308	-0.86	-0.662	-1.95	-3.61 (inactive)	-0.367	-1.04	0.634 (inactive)	-0.221	0.414 (inactive)	-0.237 (inactive)	-0.212 (inactive)	1.64 (inactive)	0.258 (inactive)	-0.777 (inactive)	-0.624 (inactive)	0.0375	0.0827
CCCN1C(=O)[C@@]2(Cc3ccccc3)N=C(c3ccc(OCCCO)cc3)O[C@H]2c2ccccc21	-1.54	0.778	-1.7	-2.34	-4.32	-0.214	1.18 (inactive)	-1.27	-0.647	-0.232 (inactive)	0.167	-2.03 (inactive)	-1.66 (inactive)	-0.319 (inactive)	1.02 (inactive)	0.673 (inactive)	0.248 (inactive)	-0.319 (inactive)	-1.57	-0.206
O=C1N(Cc2ccccc2)c2ccccc2[C@H]2OC(c3ccc(OCCCO)cc3)=N[C@@]12CCS(=O)(=O)c1ccccc1	-0.737	0.899	-0.117	-0.641	-1.43	0.291	0.605 (inactive)	-0.497	-0.0454	-0.725 (inactive)	-0.362	1.21 (inactive)	-0.56 (inactive)	0.876 (inactive)	1.47 (inactive)	2.68 (inactive)	0.244 (inactive)	-0.939 (inactive)	-0.509	0.12
COCCOC(=O)N1C(=O)[C@@]2(c3cc(C#CCC(C(=O)OC)C(=O)OC)ccc31)[C@H](c1ccc(OCCO)cc1)N1[C@H](c3ccccc3)[C@H](c3ccccc3)OC(=O)[C@H]1[C@@H]2C(N)=O	0.462	0.433	0.322	-2.51	-2.67	-0.0777	1.3 (inactive)	-0.72	-0.0535	1.18 (inactive)	0.331	1.87 (inactive)	-0.22 (inactive)	-1.15 (inactive)	2.32 (inactive)	2.34 (inactive)	-0.102 (inactive)	-0.554 (inactive)	-0.112	0.049
C=CCN1C(=O)[C@@]2(O[C@@H](CCO)[C@H]([Si](C)(C)c3ccc(OC)cc3)[C@H]2C)c2cc(NC(=O)[C@H](C)O)ccc21	0.174	0.178	-2.92	-2.69	-4.41	1.89	0.18 (inactive)	-0.872	-1.09	-2.25 (inactive)	-1.15	-2.34 (inactive)	-2.15 (inactive)	-0.108 (inactive)	1.73 (inactive)	2.32 (inactive)	0.895 (inactive)	0.403 (inactive)	-2.3	0.555
